Assay outcomes from PubChem.
Beta cell apopt: beta cell apoptosis inhibition; INS-1E cytokine-induced death, ATP luminescence, 48 h; percent of positive-control rescue, neutral wells zero; protection from apoptosis, % (no concentration beside the values); 300,000 compounds, 0.8% hits;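 active = Every replicate reaches about 75%, or at least half do and their mean reaches it too, limit read from the data; inconclusive = At least half of replicates reach the limit but their mean does not; inactive = Under half of replicates reach the limit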;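 note: 0% = cytokine-treated negative control wells and 100% = positive control rescue; higher means more ATP so stronger rescue from cytokine killing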
Mdm2 MdmX PPI: human Mdm2/MdmX binding inhibition; O15151+Q00987; SaOS-2 split-luciferase Mdm2/MdmX complementation, luminescence; inhibition, % at 8 µM; 330,000 compounds, 3% hits;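 active = inhibition of at least 50% at 8 µM in the primary screen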
PP5 primary: PP5 (human) phosphatase inhibition | P53041 | purified PP5c, OMFP substrate fluorescence | inhibition, % at 6.7 µM | 320,000 compounds, 0.18% hits;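 active = inhibition above the campaign's mean inhibition across all tested compounds plus 3 SD, cut at about 9.5% in these data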;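 note: 0% = DMSO only and 100% = 100 µM cantharidin control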
PP1 counter: PP1-alpha (human) inhibition in PP5 counter-screen | purified PP1alpha, OMFP fluorescence | inhibition, % at 6.7 µM | 320,000 compounds, 0.9% hits | P62136;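 active = inhibition above the mean inhibition of all tested compounds plus 3 SD, computed separately for each screening campaign, cut at about 15% in these data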
Target sequence (P62136 whole entry, looked up): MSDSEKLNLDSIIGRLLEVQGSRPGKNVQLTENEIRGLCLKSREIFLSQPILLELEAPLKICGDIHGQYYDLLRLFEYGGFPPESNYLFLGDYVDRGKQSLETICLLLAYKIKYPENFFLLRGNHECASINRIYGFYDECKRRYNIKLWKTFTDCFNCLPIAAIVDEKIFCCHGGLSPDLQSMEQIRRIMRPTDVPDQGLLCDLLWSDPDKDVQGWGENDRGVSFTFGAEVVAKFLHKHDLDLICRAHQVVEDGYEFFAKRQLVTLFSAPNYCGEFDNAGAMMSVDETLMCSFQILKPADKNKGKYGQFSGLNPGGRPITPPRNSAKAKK
CSC inhib: cancer stem cell inhibition; 300,000 compounds, 1.1% hits; cancer stem cell-like cells viability, luminescence; inhibition, % at 7.5 µM; in the data active = inhibition above about 75%; inconclusive = no clear call, values can overlap the other calls; tested in HMLE shEcad cells
Calb FLC: affects C. albicans growth with fluconazole; C. albicans CaCi-2 (fluconazole-resistant clinical isolate) + fluconazole, Alamar Blue growth, 48 h; growth inhibition, % (test concentration not listed); 300,000 compounds, 0.57% hits; AID 1979;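 active = growth inhibition above about 58% in most replicates, limit read from the data, passing the limit was not always enough; inconclusive = exactly half the replicates above a set limit; inactive = most replicates below a set limit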;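 note: all wells also contain fluconazole at 8 µg/ml as a sub-toxic cotreatment; 0% = median of DMSO wells and 100% = median of geldanamycin control wells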
PP1 inh confirm: confirmation of human PP1 phosphatase inhibitors; shares compounds with PP1 counter; purified PP1alpha, OMFP substrate fluorescence; inhibition, % at 6.7 µM; 1,900 compounds, 52% hits; AID 2358;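 active = mean PP1 inhibition above a set limit taken from the earlier primary screen, cut at about 15% in these data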
PP5 counter: PP5 phosphatase inhibition, counter-screen for PP1 inhibitors; purified PP5c, OMFP fluorescence; 1,900 compounds, 4% hits; inhibition, % at 6.7 µM; shares compounds with PP1 counter;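 active = mean PP5 inhibition over triplicate wells above about 9.5% taken from the earlier PP1 screen, limit read from the data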
The depositor's hits bear a star; ? = inconclusive; / = not tested or not shown. Compounds with a hit are over-represented: about 4.9% of the library has one in this group of screens.

SMILES | Beta cell apopt | Mdm2 MdmX PPI | PP5 primary | PP1 counter | CSC inhib | Calb FLC | PP1 inh confirm | PP5 counter
O=C(N/N=C/c1ccc2cccc(OCc3ccccc3)c2n1)c1ccc(Cl)cc1 | -14 | 20 | 3 | 24* | 11 | 0 | 2 | 0
O=C(NCC1CCCC(CNC(=O)Nc2ccc(Cl)cn2)C1)Nc1ccc(Cl)cn1 (configuration not stated) | 29 | 27 | 6 | 19* | -5 | 11 | 13 | 5
CC(=O)c1cccc(NC(=O)CN2CCc3cc4c(cc3C2C)OCCCO4)c1 (configuration not stated) | -1 | 24 | 4 | -4 | -13 | -7 | / | /
CSc1sc(C(=O)N2CCCCC2)c(-c2cccs2)c1C#N | 2 | 23 | 2 | 1 | 8 | -4 | / | /
CCOc1ccc(NC(=O)CN(C)C(=O)Cn2c(=O)oc3ccccc32)cc1OCC | -2 | 21 | -2 | 41* | -14 | -2 | -4 | -6
Oc1c(CN2CCN(c3ccccc3)CC2)cc(Br)c2cccnc12 | 98* | / | 5 | 29* | 114* | 102* | 32* | -3
CCN1CCN(Cc2ccc(NC(=O)c3cc(NC(=O)C4=NN(c5ccccc5)C(=O)C4)cc(OC)c3)cc2C(F)(F)F)CC1 | -8 | -37 | 5 | 18* | 9 | 15 | -6 | -2
C#CCOCCOCCOCCNc1nc(N2CCN(C(=O)[C@H]([C@@H](C)CC)n3cc([C@@H](N)CO)nn3)CC2)nc(N2CCN(C(=O)[C@H](Cc3cc4ccccc4[nH]3)n3cc([C@@H](N)Cc4ccc(O)cc4)nn3)CC2)n1 | 0 | -14 | 8 | 24* | 14 | 25 | -6 | 2
O=C(NCCc1nnc2ccc(SCC(=O)N3CCCC3)nn12)c1ccc(F)cc1 | 0 | 19 | -1 | -1 | -4 | -6 | / | /
c1ccc(C(c2ccccc2)c2noc(CN3CCC(c4ccncc4)CC3)n2)cc1 | -8 | 3 | 5 | 8 | 31 | -1 | / | /
CCOC(=O)c1ccccc1NC(=O)COc1cc(=O)n(CC)c2ccccc12 | 3 | 25 | 1 | -1 | / | -4 | / | /
N#Cc1ccc(CSc2nnc(NC(=O)c3ccc4ncsc4c3)s2)cc1 | -8 | 31 | 3 | 24* | 5 | -26 | 49* | -2
COc1ccc(NS(=O)(=O)c2cccc(C(=O)N/N=C(\C)c3ccncc3)c2)cc1 | -3 | 11 | 0 | 2 | -7 | 0 | / | /
COc1ccc(C(CC(=O)c2ccccc2)CC(=O)c2ccccc2)cc1 | -3 | 2 | 3 | -1 | -8 | 9 | / | /
O=C(Nc1ccccc1N1CCN(C(=O)c2ccc(Cl)cc2)CC1)c1cc(Br)ccc1Cl | 10 | -22 | 0 | 18* | 8 | 7 | 9 | -3
COc1ccc(NC(=O)NC23CC4(C)CC(C)(CC(C)(C4)C2)C3)cc1 | 3 | 25 | 3 | 3 | 10 | -3 | / | /
CCCCN=C1NN=C(c2cc3ccccc3o2)CS1 | 0 | -41 | 0 | 4 | -1 | -24 | / | /
c1ccc(-c2nnc(-c3ccccn3)nc2NC2CCCCC2)cc1 | 96* | 17 | 0 | 21* | -11 | 16 | 2 | -4
O=C(c1ccccc1)N1CCN(C(=O)c2nn3c(C(F)(F)F)cc(-c4ccco4)nc3c2Br)CC1 | -5 | -1 | -2 | 19* | / | 18 | -3 | -3
O=C(CN1C(=O)NC2(CCCC2)C1=O)N1CCN(c2ccccc2O)CC1 | 0 | -13 | -1 | 18* | 10 | 5 | -6 | -3
COc1ccccc1C(c1c(N)n(C)c(=O)n(C)c1=O)C(C)[N+](=O)[O-] (configuration not stated) | -2 | 11 | 1 | 2 | 9 | 6 | / | /
COc1ccc(NC(=O)c2ccc(CNc3c(NC4CCCCC4)c(=O)c3=O)cc2)c(OC)c1 | 3 | -28 | 1 | 21* | 4 | -4 | 19* | -1
O=C(O)c1cc(-c2ccc(N3CCOCC3)cc2)nn1-c1ccc(F)cc1 | -6 | -28 | 2 | 42* | -6 | 2 | 31* | -4
OCCC1CN(Cc2ccc3nsnc3c2)CCN1CCc1ccccc1 (configuration not stated) | 3 | 0 | 4 | -4 | 12 | / | / | /
O=C(CSc1ccc(-c2ccncc2)nn1)c1ccccc1 | -3 | 26 | 2 | 21* | 3 | -4 | -4 | -7
SMILES | Beta cell apopt | Mdm2 MdmX PPI | PP5 primary | PP1 counter | CSC inhib | Calb FLC | PP1 inh confirm | PP5 counter
CCCOc1cccc(C2C(C(=O)c3ccco3)=C(O)C(=O)N2CCN(CC)CC)c1 (configuration not stated) | -1 | -13 | 0 | 8 | -7 | 2 | / | /
NC(=O)c1cccnc1OCC(F)(F)F | 5 | 17 | -2 | -2 | -1 | -6 | / | /
COc1ccc(/C=c2\sc3nc(-c4ccccc4)c(-c4ccccc4)n3c2=O)cc1OC | -5 | -4 | 0 | 0 | 3 | -5 | / | /
O=C(NC(NC1CCS(=O)(=O)C1)C(=O)c1cccs1)c1ccccc1 (configuration not stated) | 2 | -3 | -1 | -2 | -10 | 18 | / | /
O=C1C(=O)N(c2cccc(Cl)c2)C(c2ccccc2[N+](=O)[O-])/C1=C(\O)c1ccccc1 (configuration not stated) | -5 | 1 | 2 | -184 | 2 | -1 | 2 | -2
Cc1cc2oc(=O)cc(C)c2cc1NC(=O)CCC(=O)O | 2 | 29 | -1 | -4 | -17 | -6 | / | /
Nc1nc(SCC(=O)Nc2ccc([N+](=O)[O-])cc2)[nH]c(=O)c1NC(=O)c1ccc(Br)cc1 | -2 | -1 | 0 | 19* | 1 | 4 | 23* | -3
CCOC(=O)c1cc(-c2ccccc2)nc2c1c(C)nn2-c1ccccn1 | 34 | 27 | 1 | 31* | -5 | 6 | 32* | -3
O=C(O)c1ccc(S(=O)(=O)N(CCc2ccccc2)Cc2ccc(Cl)cc2)cc1 | -2 | 8 | 7 | 22* | 20 | 61 | 11 | -1
COc1ccc(C(=O)CSc2nnc(CNc3ccc(C)cc3C)o2)cc1 | 0 | 19 | -2 | 3 | 2 | -9 | / | /
CN1CCN(CCC(=O)N/N=C/c2ccccc2F)CC1 | -1 | -30 | 0 | -1 | 2 | 12 | / | /
CN(CC(=O)Nc1ccc(F)cc1)C(=O)CSc1ncccn1 | -4 | 2 | 2 | 2 | -8 | 3 | / | /
O=C(NC1CCCC1)c1ccc2nc(-c3ccco3)c(-c3ccco3)nc2c1 | -1 | 9 | -2 | 19* | -7 | / | 3 | 2
CCC(C(=O)NCc1cccnc1)n1nc(C)n2c(cc3occc32)c1=O (configuration not stated) | 3 | 17 | 1 | -4 | -17 | -2 | / | /
O=C1c2c(O)cccc2Cc2cccc(O)c21 | / | -3 | 2 | 35* | -8 | / | 29* | -3
O=c1c2ccccc2nc2n1CCC2 | 4 | 2 | 8 | 52* | 5 | 18 | 48* | 1
CCCCNc1c(-c2ccc(OC)c(SC3CCCCC3)c2)nc2cnccn12 | 21 | 35 | 5 | 26* | 2 | 39 | 17* | 4
Cc1cccc(N(C(=O)C(F)(F)F)C(C(=O)NC2CCCCC2)c2cccs2)c1 (configuration not stated) | / | 24 | 2 | 0 | / | -9 | / | /
